Pf growth 48h – P. falciparum growth inhibition at 48 hours (one generation); 5.9% of 310,000 active; Potency, µM (doses to about 28.7 µM), for inactives: top-dose activity change, negative = inhibition, hits mostly inhibitors; AID 504832; P. falciparum luciferase growth in erythrocytes, 48 h; further: on the % scale 0 is the no-effect control and ±100 the full control effect
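Cell-based growth assay: transgenic P. falciparum expressing firefly luciferase, cultured in red cells within RPMI 1640 containing 0.5% w/v Albumax, 24 mM bicarbonate and gentamycin. A drop in luciferase activity indicates inhibition.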
NS1 function inh – blocks influenza NS1 protein function; AID 2326; Potency, µM (titrated, usually from 46.1 µM), inactives show top-dose activity, positive = more growth; 0.4% of 270,000 active; calls by dose curve; further: actives are rising curves; nearly all actives have a fitted effect of over 50% in size
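Compounds were scored for reversing the slow growth caused by influenza A NS1 in S. cerevisiae, measured by optical density at 600 nm. Assay medium contained 2% galactose at pH 6.0; NS1-free yeast of the same strain were the positive control.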
SARS PLP yeast – inhibitors of SARS-CoV papain-like protease in yeast | S. cerevisiae expressing SARS-CoV PLpro, growth rescue | Potency, µM (titrated, usually from 32.9 µM), without a hit: top-dose activity, positive = growth rescue, actives largely listed as activators | 0.19% of 330,000 active; calls by dose curve; further: 0% is about no effect; nearly all actives have a fitted effect of over 55% in size
Pf growth 96h – P. falciparum growth inhibition at 96 hour, primary screen for plastid delayed-death inhibitors; P. falciparum luciferase reporter growth, 96 h; Potency, µM (doses to about 28.7 µM), for inactives: at the top dose activity change, negative = inhibition, most hits filed as inhibitors; 6.9% of 320,000 active; AID 504834; further: on the % scale 0 is the no-effect control and ±100 the full control effect
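Two-generation exposure (96 h) targets delayed-death phenotype. Reporter parasites carrying integrated firefly luciferase, in red cells at 2% hematocrit and 0.05% parasitemia final, kept at 37 C, 5% CO2; luminescence loss indicates inhibition.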
Active calls of the source: *; ? = inconclusive; . = not tested or not shown; [ ] = remark or other dose. The list is not random: actives were taken first. Their share in the collection is about 10%. Unless noted, the call rests on the fitted dose curve; in most records, active means well fitted inhibition curve with a large enough effect; inconclusive means small, poorly fitted or top-dose-only effect, or another doubt; inactive means no such curve, though single readings can be large or run the other way. Potency means the concentration at half of the fitted maximal effect.

SMILES	Pf growth 48h	NS1 function inh	SARS PLP yeast	Pf growth 96h
CCc1cc(=O)oc2c3c(cc(OCC(=O)Nc4cccnc4)c12)OC(C)(C)CC3	2.08µM*	-23.2%	-14.1%	2.94µM*
CCCCN(C)CCNC(=O)CCn1nc(-c2ccc(C)cc2)ccc1=O	10.5%	3.2%	-0.6%	3.3%
CCOc1ccc(S(=O)(=O)NCc2ccc3c(c2)OCO3)cc1NC(C)=O	0.6%	14.6%	-4.4%	-22.9%
CCOC(=O)c1c(N2C(=O)CC(Sc3ccccc3C(=O)O)C2=O)sc(C)c1C (stereo not drawn)	2.33µM*	-12.9%	-6.3%	52.9%
COC(=O)[C@@H]1CC[C@H](C)[C@@H](c2ccc(C)cc2)N1C(=O)c1ccc(/C=N/OCC[C@@H]2C=C[C@H](OC(C)=O)[C@@H](COC(C)=O)O2)cc1	?	?	20.0%	10.4µM*
CC(C)NC(=O)NC(=O)CN1C(=O)NC(Cc2c[nH]c3ccccc23)C1=O (stereo not drawn)	19.3%	.	-3.1%	-7.9%
Cc1cnc(C(=O)N2CCN(S(=O)(=O)c3ccc4ccccc4c3)CC2)cn1	.	-1.5%	14.1%	9.28µM*
CC1(C(=O)O)CCC(C(=O)Nc2cccc(F)c2)C1(C)C (stereo not drawn)	-0.4%	-4.1%	2.7%	-25.9%
CC1CN(S(=O)(=O)c2ccc(C(=O)N(CCCN(C)C)c3nc4c(Cl)cccc4s3)cc2)CC(C)O1 (stereo not drawn)	6.7%	-0.6%	24.1%	29.4%
COC(=O)Cc1c(C)nc2nc(-c3ccc(C)cc3)[nH]n2c1=O	.	0.8%	15.2%	15.1%
Cc1ccc(-n2cc(CNC(C)Cn3cncn3)c(-c3ccc(F)cc3)n2)cc1 (stereo not drawn)	7.38µM*	-5.2%	-1.8%	11.1%
O=C1Nc2ccccc2C12Nc1ccccc1-c1nc3ccccc3n12 (stereo not drawn)	0.738µM*	-24.4%	2.7%	.
C=CCn1c(SCC(=O)Nc2cc(C)nn2-c2ccccc2)nnc1C1CCCCC1	-14.9%	0.4%	3.0%	11.7µM*
CCC(C)(C)n1nnnc1C(c1ccccc1F)N1CCN(C(=O)c2ccco2)CC1 (stereo not drawn)	-23.9%	-4.9%	-8.4%	20.7%
Cc1ccc(C)c(NC(=O)CSc2nc3ccc(N4C(=O)c5ccccc5C4=O)cc3s2)c1	41.3%	6.8%	-5.7%	4.15µM*
CCOC(=O)c1c(S(=O)(=O)N2CCN(C)CC2)c(C)n(C)c1C	12.0%	3.0%	-0.3%	?
Cc1ccc(Cn2nc3c4cc(F)ccc4n(Cc4ccc(F)cc4)cc-3c2=O)cc1	32.6%	6.5%	0.0%	0.7%
Cc1cc(N/N=C/c2ccc(N(C)C)cc2)nc(NCc2ccccc2)n1	?	-1.2%	-0.1%	?
CC12CCC(c3nnc(SCc4ccc(Cl)cc4)nc31)C2(C)C (stereo not drawn)	-12.3%	-3.5%	-18.0%	4.15µM*
Cc1cc(/C=C(/C#N)c2nc3ccccc3[nH]2)c(C)n1-c1cc(C(=O)O)cc(C(=O)O)c1	1.4%	6.3%	1.0%	100.7%
COc1ccc(OC)c2sc(N3CCN(C(=O)c4ccc5ncsc5c4)CC3)nc12	11.7µM*	.	4.6%	?
NS(=O)(=O)c1ccc(NC(=O)NC2CC(=O)N(c3ccc4c(c3)OCCO4)C2)cc1 (stereo not drawn)	34.7%	.	-5.0%	-12.0%
CC(Oc1cc2oc(=O)c3c(c2cc1Cl)CCC3)C(=O)NC1CC(C)(C)NC(C)(C)C1 (stereo not drawn)	13.1µM*	-2.0%	?	?
Clc1cccc(-c2nnc3sc(-c4ccc5c(c4)OCO5)nn23)c1	18.6%	-36.6%	-0.8%	?
Cc1ccc(S(=O)(=O)NC(C)(C)CSc2nncn2C)cc1	.	6.2%	7.4%[6.58 µM]	17.4%
SMILES	Pf growth 48h	NS1 function inh	SARS PLP yeast	Pf growth 96h
CCOC(=O)c1cnc2ccc(C)cc2c1NCCO	13.1µM*	-7.9%	3.7%	?
Cc1ccccc1NS(=O)(=O)c1cc2c3c(c1)CC(=O)N3CCC2	13.1µM*	13.2%	-1.4%	8.7%
O=C(NNc1ccccn1)C(c1ccccc1)c1ccccc1	12.6%	.	-0.5%	?
CCOc1ccc(NC(=S)N/N=C(\C)Cc2ccc(OC)cc2)cc1	3.0%	25.2%	?	-23.4%
O=C(COc1ccccc1[N+](=O)[O-])NNC(=O)Nc1cccc2ccccc12	-27.4%	0.7%	-1.7%	-5.3%
Nc1nsnc1C(=O)NCCO	16.8%	6.5%	3.0%	2.33µM*
O=C(Cn1nnc2ccccc21)OCC(=O)c1ccccc1	-7.1%	2.2%	-10.8%	4.15µM*
Cc1onc(-c2ccccc2)c1C(=O)N/N=C/c1ccc([N+](=O)[O-])s1	11.7µM*	-29.6%	-66.8%	?
CSc1ncc(C(=O)Nc2ccc(Br)cn2)c(C)n1	?	3.2%	0.0%	1.85µM*
CC(C)C(=O)Nc1cccc(C(=O)Nc2ccc(S(=O)(=O)N3CCOCC3)cc2)c1	-11.2%	-9.9%	8.4%	10.4µM*
CC1CCN(CC(=O)N(C)c2c(N)n(Cc3ccccc3)c(=O)[nH]c2=O)CC1	11.9%	.	2.1%	42.8%
CCN(Cc1nc2ccccc2c(=O)[nH]1)C(=O)COc1ccccc1Cc1ccccc1	?	.	-2.9%	8.28µM*
Nc1ncnc(Nc2ccccc2)n1	-1.9%	.	0.3%	17.2%
Cc1oc2c(c1C(=O)NCCO)CCCC2	.	6.8%	7.2%	0.0131µM*
CC(=O)N(CC(=O)Nc1nn(-c2ccccc2)nc1C(N)=O)Cc1ccccc1	1.04µM*	-8.9%	-2.7%	.
O=C1CCCC2=C1C1O[C@](CCCCN3C(=O)c4ccccc4C3=O)(Cc3c1ccc1ccccc31)O2	?	?	1.0%[6.58 µM]	-6.0%[5.75 µM]
O=C(CC(C(=O)O)P(=O)(c1ccccc1)c1ccccc1)c1ccccc1 (stereo not drawn)	25.3%	-0.2%	0.4%	-5.3%
COc1ccc(CCNC(=O)C(C)SCc2ccccc2)cc1 (stereo not drawn)	-19.6%	-9.8%	0.1%	44.7%
COc1cc2c3nnc(-c4ccc(F)cc4)c-3cn(Cc3ccc(C)cc3)c2cc1OC	0.329µM*	21.8%	-8.8%	0.37µM*
Cc1nn(C)c(NC(=O)c2ccc(Cl)cc2Cl)c1Br	-19.3%	-3.3%	-0.1%	0.2%
CC(=O)[C@@]1(O)C(C)CC2C3C=C(C)C4=Cc5c(cnn5-c5ccccc5)C[C@]4(C)C3C(O)C[C@@]21C (stereo partly drawn)	5.22µM*	?	-0.6%	10.4µM*
Cc1ccc(S(=O)(=O)/N=C(/c2ccccc2)N2CCOCC2)cc1	10.4%	4.9%	-0.5%	-18.2%
O=NNc1nc2ccccc2n1Cc1ccccc1	?	1.1%	2.9%	13.1µM*
Cc1ccc(C[n+]2cc(-c3ccc(Cl)cc3)n3c2CCC3)cc1	1.04µM*	-0.6%	-0.3%	0.415µM*
C=CCNC(=S)NC(=O)c1csc([N+](=O)[O-])c1	9.0%	-0.9%	-2.0%	?
O=S(=O)(O)c1nc2ccccc2n1Cc1ccccc1	1.2%	28.7%	-3.8%	?
NCCOc1ccc(C2CCCCC2)cc1	47.6%	.	-5.5%	?
CCOc1ccc(C(c2c(NC(=O)c3ccccc3)sc(C)c2C)N2CCN(CCO)CC2)cc1 (stereo not drawn)	?	8.0%	?	5.22µM*
CCN(CC)C(=O)c1ccc(-c2nnc(Nc3ccc(O)cc3)c3ccccc23)cc1	?	-4.7%	5.9%	7.1%
COc1ccc(Cc2nnc(SCC(=O)NC3(C#N)CCCCC3)n2N)cc1	26.0%	.	-2.3%	?

Source: PubChem BioAssay
